Holding throughout (test): NCI-60 one-dose screen, 48 h (100 = growth as untreated, 0 = no growth, -100 = all killed)
What all share (details): 10 µM

In experiment [1] the test system is NCI-H23 lung.
Experiment [2] concerns NCI-H226 lung.
The test system of experiment [3] is NCI-H322M lung.
Experiment [4] has as its system HOP-62 NSCLC.
Experiment [5] concerns NCI-H460 lung.
Experiment [6] deals with NCI-H522 lung.
Experiment [7] has as its system A549/ATCC NSCLC.
For experiment [8], the system named is 786-0 renal.
The subject of experiment [9] is COLO 205 colon.
The test system of experiment [10] is DU-145 prostate.

This is an account of results in PubChem BioAssay (NCI).

Molecules are shown by their SMILES. The panel holds about 83,000 compounds, 20% with a hit somewhere; the sample as a whole holds those more often.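 A percent growth of 40 corresponds to 60% growth inhibition; 0 means no net growth; -100 means all cells died. Active threshold: below 10.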 Values without a mark were called inactive. Active and inactive are the calls of the source.

As for `Nc1nc(N)c(NC(=O)CNc2ccc(C(=O)O)cc2)c(N)n1`, the growth in experiment [1] was 112%; in experiment [2], 98%; in [3] it was 106%; in [4], 107%; in experiment [5], 110%; in [6], 92%. Besides, the growth in experiment [7] is 102%; in experiment [8], 107%; in experiment [9] it was 110%; in experiment [10], 121%.
As for `Cc1ncc(-c2ccoc2)c(NC2CCCCCC2)n1`, the growth is 97.9% in experiment [1]; 103% in experiment [2]; 80.7% in experiment [3]; 102% in [4]; 106% in experiment [5]; 82.8% in experiment [6]. In addition, the growth in [7] is 101%; in experiment [8], 99.2%; in [9], 106%; in [10] it was 110%.
On to `CCOC(=O)C(NC(=O)C(Cl)Cl)C(O)c1ccccc1` (stereo not given), for which the growth in experiment [1] was 102%; in [2] it was 93.1%; in experiment [3], 105%; in experiment [4], 82.8%; in experiment [5], 102%; in experiment [6], 122%. In addition, the growth in experiment [7] is 117%; in experiment [8], 129%; in [9] it was 126%; in [10], 102%.
Consider `O=C(O)c1ccc(Cl)cc1Nc1ccc(F)cc1`, for which the growth in experiment [1] is 92.7%; in [2], 82.3%; in experiment [3], 38.1%; in experiment [4], 96.7%; in [5] it was 76.8%; in experiment [6] it was 82.6%. In addition, the growth was 86.4% in [7], 68.6% in experiment [8], 95.7% in [9] and 87.1% in experiment [10].
Consider `CC(C)(C#N)Nc1ccccc1`, for which the growth in experiment [1] was 108%; in experiment [2], 95.8%; in experiment [3], 124%; in experiment [4], 108%; in experiment [5] it was 109%; in [6], 94.1%. Further, the growth in [7] is 96.9%; in experiment [8], 101%; in experiment [9], 109%; in experiment [10], 118%.
Regarding `COc1cc2nc(Nc3cccc(C(=O)O)c3)nc(N)c2cc1OC`, the growth was 128% in experiment [1]; 91.4% in experiment [2]; 126% in experiment [3]; -37.3% (active) in [4]; 108% in experiment [5]; 87.4% in experiment [6]. For the same molecule, the growth in experiment [7] was 104%; in experiment [8], -9.99% (active); in experiment [9], 111%; in [10], 102%.
Take `O=C(Nc1cccc(-n2cc(-c3ccncc3)c(-c3cc(O)cc(Cl)c3)n2)c1)Nc1ccc(Cl)c(C(F)(F)F)c1`: the growth in experiment [1] was 10.5%; in experiment [2] it was 41.2%; in experiment [3] it was 45%; in [4], 8.99% (active); in [5], 3.75% (active); in experiment [6], -16% (active). Moreover, the growth in experiment [7] was 8.81% (active); in [8] it was -29.8% (active); in experiment [9], 63.4%; in experiment [10], 18.7%.
For the molecule `Cc1cccc(NC2=C(C#N)C(=O)NC3(CCCC3)S2)c1`, the growth was 100% in [1]; 96.5% in experiment [2]; 112% in experiment [3]; 98.7% in experiment [4]; 107% in experiment [5]; 15.8% in experiment [6]. Moreover, the growth is 30.2% in experiment [7], 103% in experiment [8], 127% in experiment [9] and 117% in [10].
Turning to `COc1cc(-c2nc(Nc3nc4ccccc4s3)[nH]c(=O)c2C#N)cc(OC)c1O`, the growth in [1] is 105%; in experiment [2], 102%; in [3], 124%; in [4], 99.5%; in [5], 105%; in experiment [6], 97.2%. The growth in [7] was 106%; in experiment [8] it was 101%; in experiment [9], 100%; in [10], 113%.
On to `CCOC(=O)C(CSC(c1ccccc1)(c1ccccc1)c1ccccc1)NC(=O)C(CSC(c1ccccc1)(c1ccccc1)c1ccccc1)NC(c1ccccc1)(c1ccccc1)c1ccccc1` (stereo not given), for which the growth in experiment [1] is 116%; in [2] it was 93.5%; in experiment [3], 101%; in experiment [4], 101%; in experiment [5], 106%; in [6] it was 99.4%. Besides, the growth is 95.1% in experiment [7], 104% in experiment [8], 112% in [9] and 115% in [10].
`COc1ccc(NC(=O)Cc2nc3nc4sc(C)c(C)c4c(=O)n3[nH]2)cc1`: the growth in [1] is 101%; in [2], 86.7%; in experiment [3], 94.5%; in experiment [4] it was 107%; in [5], 110%; in [6] it was 90.3%. Moreover, the growth is 91.2% in [7], 104% in experiment [8], 118% in experiment [9] and 110% in [10].
`c1ccc([I+]c2ccccc2)cc1`: the growth in experiment [1] is 55.6%; in experiment [2], 65.5%; in [3], 72.8%; in experiment [4], 53.3%; in experiment [5], 86.5%; in experiment [6] it was 64.7%. Also, the growth in experiment [7] is 48.7%; in experiment [8], 61%; in [9], 55%; in experiment [10] it was 90%.
Consider `COc1ccc2c(c1OC)O/C(=C\c1ncc([N+](=O)[O-])n1C)C2=O`, for which the growth in experiment [1] is -17.1% (active); in experiment [2], 66.6%; in [3], 84.1%; in experiment [4] it was 56%; in experiment [5], -20.8% (active); in experiment [6], -54.5% (active). In addition, the growth is 19.3% in experiment [7], 17.9% in experiment [8], -55.6% (active) in experiment [9] and -24.7% (active) in [10].
On to `CC(C)(C)NC/C(=C\c1ccccc1)C(=O)c1ccccc1`, for which the growth in [1] was 12.4%; in experiment [2], 49.1%; in experiment [3], 63.3%; in experiment [4], 26.5%; in experiment [5], 8.72% (active); in [6], -92.5% (active). The growth was 30.1% in experiment [7], -41.6% (active) in experiment [8], -74.1% (active) in experiment [9] and 21.8% in [10].
